{
  "source": "PubChem BioAssay (Tox21)",
  "note": "Inconclusive results are not listed. The source made the active and inactive calls. The call rests on the fitted dose curve; in most records, active means well fitted activation curve with a large enough effect in the repeat runs; inconclusive means weak or mixed curves, or effect the other way; inactive means no such curve, though single readings can be large or run the other way.",
  "data": [
    {"assay": "qHTS assay to identify small molecule agonists of the estrogen related receptor signaling pathway with the pleiotropic PPARgamma coactivator (PGC) from Tox21 10K library (AID 1224842); further: nearly all actives have a fitted effect of over 15% in size", "conditions": "PGC/ERR reporter cell line, luciferase ONE-Glo, 18 h; series mostly up to 92.4 µM", "excerpt": "National Center for Advancing Translational Sciences [NCATS] NIH Chemical Genomics Center [NCGC] U.S. Environmental Protection Agency [EPA] National Institutes of Environmental Health Sciences [NIEHS] National Toxicology Program [NTP] Assay overview: Estrogen related receptors (ERRs), the first orphan nuclear receptors discovered, play an important role in the control of cellular energy metabolism. ERRs are required for high-energy production in response to the environmental challenges. The pleiotropic PPARgamma coactivator (PGC) is a major partner of ERR and a key regulator in energy homeostasis. Together they have been implicated in the etiology of metabolic disorders such as Type 2 diabetes and metabolic syndrome. ERR-alpha was also identified as an adverse marker for breast cancer progression; ERR-alpha-positive tumors have a poor prognosis. To screen and to identify environmental compounds that perturb the PGC/ERR signaling pathways could provide valuable information for potential therapeutic or preventive measures in the treatment of metabolic disease. For identifying PGC/ERR agonists, PGC/ERR cell line (provided by NTP) has been used to screen Tox21 10K library.\nAssay Protocol Summary: The PGC/ERR cells were dispensed at 2,000 cells/5 ul/well in 1536-well white plates using a Multidrop dispenser. After the assay plates were incubated at a 37 C/5% CO2 incubator for 6 hours, 23 nL of compounds dissolved in DMSO, positive and negative controls or DMSO only was transferred to the assay plate by a pin tool. The plates were incubated at 37 C for 18 hours. 4 ul/well of One-Glo reagent was added into the assay plates using a Flying Reagent Dispenser. After 30-minute incubation at room temperature, the luminescence intensity in the plates was measured using a ViewLux plate reader.", "values": [
      {"smiles": "COc1nc(N)nc2nc[nH]c12", "outcome": "inactive"},
      {"smiles": "CC1c2ccccc2CN1NC(=O)c1ccc(Cl)c(S(N)(=O)=O)c1", "note": "(stereo not given)", "outcome": "inactive"},
      {"smiles": "CCCC(=O)OCCC(C)CCC=C(C)C", "note": "(stereo not given)", "outcome": "inactive"},
      {"smiles": "O=C(O)CCCCCC(=O)O", "outcome": "inactive"},
      {"smiles": "O=Cc1ccccc1Cl", "outcome": "inactive"},
      {"smiles": "OC[C@@H](O)C(O)[C@@H](O)CO", "note": "(stereo not given in full)", "outcome": "inactive"},
      {"smiles": "CCCCCCCCCCCCCBr", "outcome": "inactive"},
      {"smiles": "CC(C)(CO)C(O)C(=O)NCCCO", "note": "(stereo not given)", "outcome": "inactive"},
      {"smiles": "CCC(C(=O)OCCN1CCOC(c2ccccc2)C1C)c1ccccc1", "note": "(stereo not given)", "outcome": "inactive"},
      {"smiles": "CC1=C(C(=O)O)N2C(=O)[C@@H](NC(=O)[C@H](N)c3ccccc3)[C@H]2SC1", "outcome": "inactive"},
      {"smiles": "CN(C)CCCO[C@@H]1[C@H]2OC(C)(C)O[C@H]2O[C@@H]1C(O)CO", "note": "(stereo not given in full)", "outcome": "inactive"},
      {"smiles": "Nc1nc(-c2ccccc2)c(Br)c(=O)[nH]1", "outcome": "inactive"},
      {"smiles": "c1ccc2c(CC3=NCCN3)cccc2c1", "outcome": "inactive"},
      {"smiles": "CC(C)(C)NC[C@H](O)COc1cccc2c1CCCC2=O", "outcome": "inactive"},
      {"smiles": "c1ccc(B(c2ccccc2)c2ccccc2)cc1", "outcome": "inactive"},
      {"smiles": "CC(C)C[C@@H]1[C@H](c2ccccc2)OC(=O)N1CCCN1CCCCCC1", "outcome": "inactive"},
      {"smiles": "CCC(=O)CC", "outcome": "inactive"},
      {"smiles": "O=C(CCCCC(=O)Nc1c(I)cc(I)c(C(=O)O)c1I)Nc1c(I)cc(I)c(C(=O)O)c1I", "outcome": "inactive"},
      {"smiles": "CC1CCc2c(N3CCC(O)CC3)c(F)cc3c(=O)c(C(=O)O)cn1c23", "note": "(stereo not given)", "outcome": "inactive"},
      {"smiles": "c1ccc2cnccc2c1", "outcome": "inactive"},
      {"smiles": "CCC(=O)c1c(O)cc(O)cc1O", "outcome": "inactive"},
      {"smiles": "CC/C=C\\CCOC(=O)c1ccccc1O", "outcome": "inactive"},
      {"smiles": "C/C=C(\\C)C(=O)OCCc1ccccc1", "outcome": "inactive"},
      {"smiles": "c1ccc(-c2nn[nH]n2)cc1", "outcome": "inactive"},
      {"smiles": "Cn1nnc2c(C(N)=O)ncn2c1=O", "outcome": "inactive"}
    ]}
  ]
}
